Data as given in PubChem BioAssay (NCI).
About 79,000 compounds went through this panel and 15% of them were active in at least one assay; those are over-represented in the sample as a whole. Activity calls are given as the source filed them. Cut-off read from the data, not from the text of the source: active = growth inhibition above about 70%; inactive = the rest.

Key:
[1] = NCI Yeast Anticancer Drug Screen. Data for the rad50 strain (AID 155);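 note: 0% = growth of vehicle-only cultures of the same strain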; settings: S. cerevisiae rad50 strain growth inhibition; at 50.0 µM; stronger effect = higher value
Outline: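 Growth of the mutant yeast was measured after compound exposure and referenced to vehicle-treated cultures.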

[2] = NCI Yeast Anticancer Drug Screen. Data for the mec2-1 strain (AID 157); settings: S. cerevisiae mec2-1 strain, at 50.0 µM, stronger effect = higher value
Outline: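 Growth inhibition is read against vehicle-treated controls after compound exposure of the mec2-1 yeast strain, which is defective in DNA damage repair or cell cycle control.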

[3] = NCI Yeast Anticancer Drug Screen. Data for the sgs1 mgt1 strain (AID 161);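 note: 0% = growth of cultures given vehicle only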; settings: S. cerevisiae sgs1 mgt1 strain, at 50.0 µM, stronger effect = higher value
Outline: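 Yeast cells carrying a defined DNA-repair defect were exposed to test compounds. Growth inhibition was measured relative to vehicle-treated controls.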

[4] = NCI Yeast Anticancer Drug Screen. Data for the cln2 rad14 strain (AID 165);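 note: 0% = growth equal to vehicle treated cultures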; settings: S. cerevisiae cln2 rad14 strain, at 50.0 µM, stronger effect = higher value
Outline: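 Growth inhibition, relative to vehicle-treated controls, is the read-out. The test organism is a yeast strain with defined genetic alterations, cln2 rad14.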

[5] = NCI Yeast Anticancer Drug Screen. Data for the bub3 strain (AID 167); settings: S. cerevisiae bub3 mutant strain, at 50.0 µM, stronger effect = higher value
Outline: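 Whole-cell yeast assay. The mutant strain was incubated with compounds, and growth inhibition was determined by comparison with vehicle-treated cells.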

[6] = NCI Yeast Anticancer Drug Screen. Data for the mlh1 rad18 strain (AID 175); settings: S. cerevisiae mlh1 rad18 strain growth inhibition; at 50.0 µM; stronger effect = higher value
Outline: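 Cells of a genetically altered yeast strain, deficient in DNA damage repair, were treated with compound. Their growth was then compared with that of vehicle-treated cultures to give inhibition.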

Measured: growth inhibition

COc1cc2c3c(c1OC)C1(C=CC(=O)C=C1)CC3NCC2 (configuration not stated)
inactive: [1] -45.9% | [2] -4.8% | [3] -8.5% | [4] -10.1% | [5] -18.9% | [6] -45.6%

Cc1cc(C)c(CSc2cc(N)nc(N)c2N)c(C)c1
inactive: [1] 15.4% | [2] 9.3% | [3] 1.25% | [4] 5.9% | [5] 6.9% | [6] 48.2%

CN(N)c1cc(=O)n(C)c(=O)n1C
inactive: [1] -1.35% | [2] -1.2% | [3] -10.7% | [4] -45.1% | [5] -3.05% | [6] 15.6%

CCNc1ncc2nc(CC(=O)OC)c(=O)n(CC)c2n1
inactive: [1] -10.3% | [2] 1.6% | [3] 4.75% | [4] -75.6% | [5] 10.5% | [6] -4.4%

COc1ccc(OC(=O)Nc2cccc(Cl)c2)cc1
inactive: [1] 8.4% | [2] 39.1% | [3] 29.8% | [4] -11.3% | [5] 31.4% | [6] 55.6%

Cc1cc(N(CCC#N)CCC#N)ccc1C=Nc1ccc(C(=O)NN2C(=O)/C(=C/c3ccc(N(CCC#N)CCC#N)cc3)N=C2c2cc([N+](=O)[O-])ccc2Cl)cc1
inactive: [1] 17.9% | [2] 10.1% | [3] 2.6% | [4] 24% | [5] 4.7% | [6] 7.8%

c1ccc(C23c4ccccc4C2c2ccccc23)cc1 (configuration not stated)
inactive: [1] 14.3% | [2] 11.9% | [3] 22.2% | [4] 10.2% | [5] 18.3% | [6] 13.9%

CNc1ccccc1C(=O)N/N=C/c1ccc(O)c(OC)c1
inactive: [1] 3% | [2] 5.65% | [3] 0.85% | [4] 2.55% | [5] 37.4% | [6] -19.6%

CC(=O)Nc1ccc(S(=O)(=O)Nc2cccc3ccccc23)cc1
inactive: [1] 23.2% | [2] 7.4% | [3] 18.6% | [4] 42.8% | [5] 57.6% | [6] 21.6%

COc1ccc(NC(=O)c2cc3cc(N=Nc4ccc(Br)cc4)ccc3oc2=O)cc1
inactive: [1] -30.9% | [2] 14.4% | [3] -15.2% | [4] 0.05% | [5] -28.5% | [6] -17.6%

COc1c(Cl)cc([N+](=O)[O-])cc1C(=O)O
inactive: [1] 6.4% | [2] 25.9% | [3] -3.55% | [4] -15.7% | [5] 15.6% | [6] 16.9%

CC1(C)Cc2ccccc2C1=O
inactive: [1] 16.1% | [2] -4.85% | [3] 4% | [4] -53.6% | [5] -1.65% | [6] -2%

OCC1CSCC1CO (configuration not stated)
inactive: [1] 8.6% | [2] 12.8% | [3] -4.7% | [4] 15.3% | [5] 11.7% | [6] 3.5%

CCOc1ncnc2ccc(Cl)cc12
inactive: [1] -8.65% | [2] -3.7% | [3] -4.45% | [4] -18.1% | [5] 0.65% | [6] 0%

N=S(c1ccccc1)c1ccccc1[N+](=O)[O-] (configuration not stated)
inactive: [1] 16.2% | [2] -6.65% | [3] 18.6% | [4] 11.8% | [5] 4.35% | [6] -3.45%

COc1ccc(-c2cc(-c3ccc(OC)cc3)cc(-c3ccc(OC)cc3)c2)cc1
inactive: [1] -19.5% | [2] -22.8% | [3] -14.9% | [4] -27.8% | [5] -14% | [6] -16.6%

CC(C)(C)OC(=O)NC(Cc1ccccc1)C(=O)N[C@H]1c2ccsc2/C(=N/O)[C@H]1O (some centres not stated)
inactive: [1] -9.2% | [2] -6.95% | [3] 3.8% | [4] 9.15% | [5] -4.85% | [6] 29.9%

C=C(C)C1CCC2(C=O)CCC3(C)C(CCC4C5(C)CCC(O)C(C)(C)C5CCC43C)C12 (configuration not stated)
inactive: [1] 25.9% | [2] 37% | [3] 25.1% | [4] 15.8% | [5] 26% | [6] 20.8%

O=C(CCc1ccccc1)NC(=S)Nc1cc(C(F)(F)F)ccc1Cl
inactive: [1] 13.2% | [2] 14.2% | [3] 33.5% | [4] -41.8% | [5] -8% | [6] 34.9%

CCOC(C)=C(C#N)C#N
inactive: [1] 8.9% | [2] -9.4% | [3] 8.95% | [4] -7.85% | [5] -10.2% | [6] 4.9%

CCCCC(CC)COC(=O)CSC#N (configuration not stated)
inactive: [1] -6.7% | [2] -7.55% | [3] -9.85% | [4] -15.6% | [5] 2.05% | [6] -15.1%

CCCCCCCCCCCCCCOc1ccc2ccccc2c1
inactive: [1] 21.5% | [2] 6.7% | [3] 6.5% | [4] -10.4% | [5] -6.05% | [6] -4%

CC(=O)CCCC(=O)O
inactive: [1] 10.5% | [2] 1.25% | [3] -24.5% | [4] -11.9% | [5] 0.45% | [6] 10.2%

O=C(NC1CCCCC1)c1ccccc1Cl
inactive: [1] 23.6% | [2] -9.75% | [3] -15.3% | [4] 24.2% | [5] -10.2% | [6] 10.3%

Cc1nc2c(o1)C(=Nc1ccccc1)c1ccccc1C2=Nc1ccccc1
inactive: [1] -7.45% | [2] -23.4% | [3] 1.45% | [4] -13.9% | [5] -20.1% | [6] -9.65%

CCC/C(Cl)=N\OC(=O)Nc1ccc(OC(F)(F)F)cc1
inactive: [1] 24% | [2] 24.8% | [4] 20.1% | [5] 28.8% | [6] 58.6%
active: [3] 91%

CCCC(=O)N[C@H]1C[C@H]2CC[C@@]1(C)C2(C)C
inactive: [1] -31.6% | [2] -27.4% | [3] -15.1% | [4] 11.2% | [5] 10.3% | [6] -1.75%

Cc1cccc2c(CC(N)C(=O)O)c[nH]c12 (configuration not stated)
inactive: [1] 3.25% | [2] -19.9% | [3] -18.9% | [4] -23.4% | [5] -16.6% | [6] -3.35%

O=C1c2ccccc2-c2cc(Br)c(NC(=O)C3CCCCC3C(=O)O)cc21 (configuration not stated)
inactive: [1] 0.2% | [2] 3.55% | [3] 20.6% | [4] 25.8% | [5] -1.2% | [6] 3.6%

COc1ccc2c3c([nH]c2c1)C(C)N(S(=O)(=O)c1ccccc1)CC3 (configuration not stated)
inactive: [1] -8.1% | [2] -0.9% | [3] -2.65% | [4] -4.9% | [5] 8.45% | [6] 5.7%

CC1=NN(C(=O)c2cccnc2)C(=O)C1N=Nc1ccc(S(=O)(=O)N=C(N)N)cc1 (configuration not stated)
inactive: [1] 4.8% | [2] -14.6% | [3] -12.4% | [4] -6.5% | [5] 0% | [6] -21.9%

O=c1[nH]cnc2ccccc12
inactive: [1] 39% | [2] -1.55% | [3] 0.2% | [4] -7.3% | [5] 16.6% | [6] 14.7%

CC(=C/C=C/C=C(C)\C=C\C=C(\C)C(=O)O)/C=C/C=C(/C)C(=O)O
inactive: [1] 18.1% | [2] -7.95% | [3] 8.65% | [4] 7.75% | [5] 16.4% | [6] 16.9%

CC1CCC(C(C)(C)c2ccccc2)C(=O)C1 (configuration not stated)
inactive: [1] 12.1% | [2] -17.6% | [3] -9.4% | [4] 19.4% | [5] -19% | [6] 15.4%

CCC1c2c(cc(=O)[nH]c2O)C(=O)N1C (configuration not stated)
inactive: [1] 9.5% | [2] -4.75% | [3] 3.95% | [4] -9.15% | [5] -0.8% | [6] 0.55%

COc1ccc(C(=O)CCl)c(O)c1OC
inactive: [1] -4.95% | [2] 5.95% | [3] -5.6% | [4] 14.8% | [5] 5.7% | [6] 11.8%

Cn1cnc(CCc2ccccc2)n1
inactive: [1] -8.95% | [2] -3.05% | [3] -24.2% | [4] -19% | [5] -24.1% | [6] -11.2%

COc1ccc(SC(N(C)C)=[N+](C)C)cc1
inactive: [1] -17.1% | [2] 1.1% | [3] 7.1% | [4] 11.4% | [5] 2.8% | [6] 3.8%

CCC(Cl)COP(=O)(CC(Cl)CC)OC(C)P(=O)(OCC(Cl)CC)OCC(Cl)CC (configuration not stated)
active: [1] 98% | [2] 98.3% | [3] 98.7% | [4] 97.5% | [5] 97.2% | [6] 98.4%

Cc1ncc([N+](=O)[O-])n1CCCl
inactive: [1] -1.8% | [2] 12.2% | [3] 3.35% | [4] -27.2% | [5] -0.15% | [6] -4.35%

O=C1C2C(Cl)C(Cl)C(Cl)C(Cl)C2C(=O)N1NC1CCC([N+](=O)[O-])CC1[N+](=O)[O-] (configuration not stated)
inactive: [1] -22.9% | [2] -16.4% | [3] -18.5% | [4] 17.4% | [5] 2.5% | [6] 10.1%

CCc1nc(Nc2cccc(C)c2)c2cnn(-c3ccccc3)c2n1
inactive: [1] -0.85% | [2] -15.6% | [3] -2.3% | [4] -22.5% | [5] -3.05% | [6] -13.8%
